A selection: hits, their analogues and other compounds. The true share with any hit is near 5.4%.
ALR H2O2 inh = human ALR oxidase inhibition via reduced H2O2 | inhibition, % (test concentration not listed) | P55789 | hit rate 3.8% among 290,000 | purified ALR, DTT oxidation, H2O2 HRP-luminol luminescence | AID 485317;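 active = mean replicate inhibition above about 79%, with every replicate also reaching it, limit read from the data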
Target sequence (P55789 whole entry, looked up): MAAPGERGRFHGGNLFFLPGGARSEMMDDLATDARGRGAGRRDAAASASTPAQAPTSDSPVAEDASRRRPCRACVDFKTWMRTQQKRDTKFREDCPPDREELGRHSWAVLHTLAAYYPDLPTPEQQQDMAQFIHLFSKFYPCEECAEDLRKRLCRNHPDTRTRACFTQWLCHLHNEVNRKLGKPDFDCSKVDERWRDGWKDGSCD
A3A deaminase = inhibitors of human APOBEC3A DNA deaminase; P31941; recombinant A3A, FAM/TAMRA ssDNA deamination fluorescence; inhibition, % at 20 µM; hit rate 0.41% among 330,000; AID 493011;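 active = at least 40% inhibition at 20 µM here, with at most 30% in a related deaminase screen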
Target sequence (P31941 whole entry, looked up): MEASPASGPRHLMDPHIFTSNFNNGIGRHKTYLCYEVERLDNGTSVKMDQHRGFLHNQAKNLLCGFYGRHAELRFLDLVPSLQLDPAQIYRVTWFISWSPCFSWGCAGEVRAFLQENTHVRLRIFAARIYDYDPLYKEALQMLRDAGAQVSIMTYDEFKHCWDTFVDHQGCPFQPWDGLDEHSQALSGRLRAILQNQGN
rCAG binder-1 = molecules binding r(CAG) RNA repeats | hit rate 1.3% among 370,000 | AID 651821 | inhibition, % at 3 µM | r(CAG) RNA repeat, TO-PRO-1 dye displacement fluorescence;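 active = inhibition above the plate cutoff, the mean of all test compounds on that plate plus 3 SD, cut at about 35% in these data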;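 also: higher means more dye released from RNA so lower well fluorescence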
PHOSPHO1 inh = inhibitors of human PHOSPHO1 phosphatase. Q8TCT1. recombinant PHOSPHO1, absorbance phosphatase assay. inhibition, % at 13.3 µM. hit rate 1.1% among 290,000; in the data active = inhibition above about 60%
Target sequence (Q8TCT1 whole entry, looked up): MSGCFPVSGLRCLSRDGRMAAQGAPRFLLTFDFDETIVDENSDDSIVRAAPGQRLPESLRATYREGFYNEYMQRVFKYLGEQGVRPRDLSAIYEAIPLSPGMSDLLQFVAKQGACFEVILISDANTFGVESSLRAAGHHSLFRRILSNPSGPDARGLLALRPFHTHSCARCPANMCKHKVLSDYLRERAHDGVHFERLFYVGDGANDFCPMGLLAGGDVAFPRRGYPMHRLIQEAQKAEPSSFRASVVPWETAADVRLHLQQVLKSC
aDG glyco up = alpha-DG glycosylation activation; hit rate 0.22% among 360,000; activation, % at 10 µM; AID 624168; Pro5-aDG cells, alpha-DG glycosylation AlphaScreen (IIH6); 0% Pro5, 100% B10-LARGE cell signal;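 active = activation of at least 8% versus controls, or a plate z-score of at least 8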;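 also: Pro5 are CHO cells carrying HIG-tagged alpha-DG that lacks glycosylation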
A3G deaminase = APOBEC3G (human) deaminase inhibition; Q9HC16; recombinant A3G, ssDNA deamination FAM/TAMRA fluorescence; inhibition, % at 20 µM; hit rate 0.28% among 330,000; AID 493012;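 active = inhibition of at least 40% at 20 µM, with no more than 30% in the related APOBEC3A deaminase screen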
rCAG binder conf = r(CAG) RNA repeat binding, confirmation; shares compounds with rCAG binder-1; hit rate 70% among 4,300; inhibition, % at 3 µM; TO-PRO-1 dye displacement fluorescence;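 active = inhibition above a per-plate cutoff, the mean inhibition of sample wells plus 3 SD, cut at about 35% in these data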;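 also: loss of TO-PRO-1 fluorescence as compound displaces dye from 1x1 AA loop RNA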
dCAG dye counter = counter-screen for rCAG RNA binders: DNA CAG dye complex inhibitors. inhibition, % at 3 µM. AID 652068. shares compounds with rCAG binder-1. d(CAG) DNA oligo TO-PRO-1 dye displacement, fluorescence. hit rate 94% among 4,300;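 active = inhibition above its plate's cutoff, the mean test-well inhibition plus 3 SD, cut at about 4.8% in these data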;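 also: hits displace the dye from DNA and so lower well fluorescence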
DNA CAG DR = disrupts DNA CAG TO-PRO-1 complex in dose response | IC50, µM | shares compounds with rCAG binder-1 | DNA CAG/GTC duplex TO-PRO-1 dye displacement fluorescence | AID 686960 | hit rate 20% among 250; in the data active = IC50 below about 10 µM
dCAG TOPRO ctr = counter-screen for rCAG binders: DNA CAG TO-PRO-1 complex inhibitors, late stage; d(CAG) DNA duplex TO-PRO-1 dye displacement, fluorescence; IC50, µM; hit rate 80% among 30; AID 720649; shares compounds with rCAG binder-1
rCAG binder-2 = binds r(CAG) RNA repeats in late stage dose response; AID 720651; IC50, µM; r(CAG) RNA TO-PRO-1 dye displacement, fluorescence; shares compounds with rCAG binder-1; hit rate 100% among 30
Each line names hits and unclear results; the compound was inactive in the other large screens (follow-up assays come after a bar, where shown). Unless noted, no rule for the calls is given here.

Cc1cc(C(C)(C)C)cc(C)c1S(=O)(=O)N1CCN(C(=O)c2cc([N+](=O)[O-])c[nH]c2=O)CC1	rCAG binder-1 35.3 | rCAG binder conf 54.0 | dCAG dye counter 18.5
O=C(NNC(=S)Nc1ccccc1)c1cc(-c2cccnc2)nc2ccccc12	rCAG binder-1 50.5 (no result: ALR H2O2 inh) | rCAG binder conf 43.3 | dCAG dye counter 13.0
O=c1[nH]ccc2c([N+](=O)[O-])cccc12	none
COc1ccc(N2CCN(CC(O)COc3cc(C)ccc3C)CC2)cc1 (configuration not stated)	none
CCOc1ccc(-c2cccc(NS(=O)(=O)c3cc([N+](=O)[O-])ccc3C)c2)nn1	rCAG binder-1 37.8 (no result: PHOSPHO1 inh) | rCAG binder conf 42.9 | dCAG dye counter 13.0
CCOC(=O)C1=C(O)/C(=C/c2ccc(OCC(=O)O)c(OCC)c2)SC1=Nc1ccc(C)cc1	rCAG binder-1 45 | rCAG binder conf 68 | dCAG dye counter 25
CCCCC(NC(=O)Cc1c(C)c2cc3c(C)c(C)oc3c(C)c2oc1=O)C(=O)O (configuration not stated)	ALR H2O2 inh 97, rCAG binder-1 38 | rCAG binder conf 41 | dCAG dye counter 9.7
O=C(O)CC1(CC(=O)NCc2ccc(C(F)(F)F)cc2)CCCCC1	none
COc1ccc(-n2c(NC(=O)c3ccco3)c(C#N)c3nc4ccccc4nc32)cc1	rCAG binder-1 53 | rCAG binder conf 43 | dCAG dye counter 13
CCn1c2ccccc2c2cc(NC(=O)CSc3nccc(=O)[nH]3)ccc21	ALR H2O2 inh 98.4, rCAG binder-1 44.5 | rCAG binder conf 40.3 | dCAG dye counter 15.9
O=C(NC(=S)Nc1cccc2c(O)cccc12)c1ccccc1[N+](=O)[O-]	rCAG binder-1 39 | rCAG binder conf inactive | dCAG dye counter 7.3
O=S1(=O)c2c(cccc2N2CCC[C@@H]2CO)O[C@@H]2CCN1C2	none (no result: ALR H2O2 inh, A3A deaminase, PHOSPHO1 inh, aDG glyco up, A3G deaminase)
Cc1cc(NS(=O)(=O)c2ccc(NC(=O)Cc3ccc(Cl)c(Cl)c3)cc2)on1	rCAG binder-1 57 (no result: ALR H2O2 inh, A3A deaminase, PHOSPHO1 inh, aDG glyco up, A3G deaminase) | rCAG binder conf 63 | dCAG dye counter 24
Cc1nn(-c2ccccc2)c2sc(-c3n[nH]c(=S)o3)cc12	ALR H2O2 inh 97.8, rCAG binder-1 65.2 | rCAG binder conf inactive | dCAG dye counter 8.0
CC(=O)NS(=O)(=O)c1ccc(N=c2ssc3c2-c2ccc(C)cc2NC3(C)C)cc1	ALR H2O2 inh 100, rCAG binder-1 61 | rCAG binder conf 52 | dCAG dye counter 21
CCOC(=O)CC[C@@H]1CC[C@]2(CCCN(S(=O)(=O)C3CCCCC3)C2)O1	none (no result: ALR H2O2 inh, A3A deaminase, PHOSPHO1 inh, aDG glyco up, A3G deaminase)
O=C(O)CCC(=O)N1CCc2cc(S(=O)(=O)N(CCc3ccccc3)Cc3ccccc3)ccc21	rCAG binder-1 62.8 | rCAG binder conf 69.5 | dCAG dye counter 30.4 | DNA CAG DR inactive
CCc1nc2ccc(C(=O)NCCc3ccccn3)cn2c1N(C)Cc1cccs1	none (no result: ALR H2O2 inh, A3A deaminase, PHOSPHO1 inh, A3G deaminase)
Cc1cc(C)nc(NS(=O)(=O)c2ccc(NC(=O)CN3C(=O)S/C(=C\c4ccccc4)C3=O)cc2)n1	rCAG binder-1 60.0 | rCAG binder conf 68.6 | dCAG dye counter 30.2
Cc1[nH][nH]c(=O)c1C(c1ccc(-c2ccc(F)cc2)o1)c1c(C)[nH][nH]c1=O	none
COc1ccc(Cl)cc1NC(=S)NNC(=O)c1cccs1	ALR H2O2 inh inconclusive, rCAG binder-1 36 | rCAG binder conf inactive | dCAG dye counter 9.6
CCOC(=O)c1cc(C#N)c(SCc2cccc3ccccc23)nc1C	none
COc1ccc(/C=C2/SC(=S)N(Cc3ccccc3)C2=O)cc1O	rCAG binder-1 44.0 | rCAG binder conf inactive | dCAG dye counter 13.8
CCCc1ccc(C(O)c2ncc(-c3ccc(OC)cc3)[nH]2)cc1 (configuration not stated)	none (no result: ALR H2O2 inh, A3A deaminase, PHOSPHO1 inh, A3G deaminase)
CC(C)N=c1scc(-c2cccs2)n1/N=C/c1ccc(O)c(O)c1O	ALR H2O2 inh 88, rCAG binder-1 46 | rCAG binder conf 56 | dCAG dye counter 31
CCOc1ccc(/C=C/c2[nH]c(=O)[nH]c(=O)c2[N+](=O)[O-])cc1	rCAG binder-1 38.7 | rCAG binder conf inactive | dCAG dye counter 7.0
CC(NC(=O)COC(=O)c1cc(NS(=O)(=O)c2ccc(Cl)c([N+](=O)[O-])c2)ccc1O)C1CC2CCC1C2 (configuration not stated)	rCAG binder-1 44.1 | rCAG binder conf 58.1 | dCAG dye counter 21.5
COc1ccc2[nH]c3c(C)c4ccncc4c(C)c3c2c1	rCAG binder-1 37.4 | rCAG binder conf inactive | dCAG dye counter 27.2
CCOc1ccc(NC(=O)c2ccc3c(SCC(=O)O)c4c(nc3c2)CCCC4)cc1	none
CCOC(=O)[C@]12CCCC=C1N(CCC1=CCCCC1)C(=O)[C@H](CC(=O)NCc1cccs1)C2	none (no result: ALR H2O2 inh, A3A deaminase, PHOSPHO1 inh, A3G deaminase)
CCSc1nc2sc3c(c2c2nnc(SCC(=O)NCc4ccco4)n12)CCCC3	none (no result: rCAG binder-1, PHOSPHO1 inh, aDG glyco up)
COc1ccc2c(c1)c1ncnc(N3CCN(Cc4ccc5c(c4)OCO5)CC3)c1n2C	none (no result: ALR H2O2 inh, A3A deaminase, rCAG binder-1, aDG glyco up, A3G deaminase)
O=c1[nH]c(/C=C/c2ccccc2Cl)c([N+](=O)[O-])c(=O)[nH]1	none
O=C1CCCN1CCC(=O)N1CCCC(Nc2ccc(F)cc2)C1 (configuration not stated)	none
Cc1sc2ncnc(N3CCC(C(=O)Nc4cc(C(F)(F)F)ccc4OCC(F)(F)F)CC3)c2c1C	none (no result: ALR H2O2 inh, A3A deaminase, PHOSPHO1 inh, A3G deaminase)
Cc1ccc2nc(/N=C(\N)NC(=O)N3c4ccccc4Sc4ccccc43)nc(C)c2c1	none

Source: PubChem BioAssay
